Assay results from PubChem BioAssay AID1159580 (chemical genetic matrix, 2015).
Among all 5,500 compounds or so, about 2,000 (36%) were called active. Inconclusive results (about 18%) are left out. No stated cut-off is given here; in the data, active means normalized growth mostly below about 0.91 (no sharp cut-off); inconclusive means no clear call, values can overlap the other calls; inactive means mostly above about 0.92. This is one part of the list.

Assay: chemical genetic growth profiling, strain panel (AID 1159580);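 further: tested at 20 µM; growth read once vehicle control cultures reached saturation at 30 °C; 1 = growth at the plate median or of vehicle wells; lower values mean less growth of the strain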
Conditions: growth OD

Measured: normalized growth

CN(C)C(=O)Nc1ccc(Cl)c(Cl)c1
inactive: S. cerevisiae deletion strains, locus YJR075W, strain HOC1, active compounds read low 0.958 | S. cerevisiae deletion strains, locus YKL009W, strain mrt4, active compounds read low 0.97 | S. cerevisiae deletion strains, locus YKL068W, active compounds read low 1 | S. cerevisiae deletion strains, locus YKL085W, strain MDH1 (second series), active compounds read low 1 | S. cerevisiae deletion strains, locus YKL085W, strain MDH1, active compounds read low 1 | S. cerevisiae deletion strains, locus YKL160W, strain elf1, active compounds read low 0.955 | S. cerevisiae deletion strains, locus YKL190W, strain CNB1, active compounds read low 0.996 | S. cerevisiae deletion strains, locus YKR001C, strain vps1, active compounds read low 0.984 | S. cerevisiae deletion strains, locus YKR026C, strain gcn3, active compounds read low 0.993 | S. cerevisiae deletion strains, locus YKR091W, strain srl3, active compounds read low 0.982 | S. cerevisiae deletion strains, locus YLL001W, strain dnm1, active compounds read low 0.901 | S. cerevisiae deletion strains, locus YLL026W, active compounds read low 0.991 | S. cerevisiae deletion strains, locus YLL041C, strain sdh2, active compounds read low 0.994 | S. cerevisiae deletion strains, locus YLR027C, strain aat2, active compounds read low 0.969 | S. cerevisiae deletion strains, locus YLR039C, strain RIC1, active compounds read low 1.04 | S. cerevisiae deletion strains, locus YLR058C, strain SHM2, active compounds read low 0.991 | S. cerevisiae deletion strains, locus YLR102C, strain apc9, active compounds read low 1 | S. cerevisiae deletion strains, locus YLR113W, strain HOG1, active compounds read low 0.909 | S. cerevisiae deletion strains, locus YLR221C, strain rsa3, active compounds read low 0.963 | S. cerevisiae deletion strains, locus YLR258W, strain gsy2, active compounds read low 0.984 | S. cerevisiae deletion strains, locus YLR262C, strain YPT6 (second series), active compounds read low 0.996 | S. cerevisiae deletion strains, locus YLR262C, strain YPT6, active compounds read low 1.01 | S. cerevisiae deletion strains, locus YLR268W, strain sec22, active compounds read low 0.988 | S. cerevisiae deletion strains, locus YLR320W, strain mms22, active compounds read low 0.98 | S. cerevisiae deletion strains, locus YLR330W, strain CHS5, active compounds read low 0.994 | S. cerevisiae deletion strains, locus YLR342W, strain FKS1 (second series), active compounds read low 0.983 | S. cerevisiae deletion strains, locus YLR342W, strain FKS1, active compounds read low 0.985 | S. cerevisiae deletion strains, locus YLR357W, strain rsc2, active compounds read low 0.969 | S. cerevisiae deletion strains, locus YLR370C, strain arc18, active compounds read low 0.965 | S. cerevisiae deletion strains, locus YLR371W, strain rom2, active compounds read low 1 | S. cerevisiae deletion strains, locus YLR384C, strain iki3, active compounds read low 1.01 | S. cerevisiae deletion strains, locus YLR418C, strain cdc73, active compounds read low 0.85 | S. cerevisiae deletion strains, locus YML016C, strain PPZ1, active compounds read low 0.993 | S. cerevisiae deletion strains, locus YML032C, strain rad52, active compounds read low 0.994 | S. cerevisiae deletion strains, locus YML120C, strain ndi1, active compounds read low 0.985 | S. cerevisiae deletion strains, locus YML124C, strain tub3, active compounds read low 1 | S. cerevisiae deletion strains, locus YMR058W, strain fet3, active compounds read low 0.992 | S. cerevisiae deletion strains, locus YMR078C, strain ctf18, active compounds read low 0.999 | S. cerevisiae deletion strains, locus YMR125W, strain sto1, active compounds read low 1.04 | S. cerevisiae deletion strains, locus YMR129W, active compounds read low 0.991 | S. cerevisiae deletion strains, locus YMR205C, strain PFK2, active compounds read low 0.917 | S. cerevisiae deletion strains, locus YMR223W, strain ubp8, active compounds read low 0.987 | S. cerevisiae deletion strains, locus YMR231W, strain pep5, active compounds read low 1 | S. cerevisiae deletion strains, locus YMR263W, strain SAP30, active compounds read low 0.956 | S. cerevisiae deletion strains, locus YMR307W, strain GAS1, active compounds read low 0.812 | S. cerevisiae deletion strains, locus YNL067W, strain RPL9B, active compounds read low 0.986 | S. cerevisiae deletion strains, locus YNL071W, strain lat1, active compounds read low 0.982 | S. cerevisiae deletion strains, locus YNL128W, strain TEP1, active compounds read low 0.993 | S. cerevisiae deletion strains, locus YNL153C, strain GIM3, active compounds read low 0.996 | S. cerevisiae deletion strains, locus YNL183C, strain NPR1, active compounds read low 0.939 | S. cerevisiae deletion strains, locus YNL209W, strain ssb2, active compounds read low 0.972 | S. cerevisiae deletion strains, locus YNL233W, strain BNI4, active compounds read low 0.97 | S. cerevisiae deletion strains, locus YNL248C, strain rpa49, active compounds read low 1.02 | S. cerevisiae deletion strains, locus YNL250W, strain rad50, active compounds read low 1.01 | S. cerevisiae deletion strains, locus YNL271C, strain bni1, active compounds read low 1 | S. cerevisiae deletion strains, locus YNL298W, strain CLA4, active compounds read low 0.998 | S. cerevisiae deletion strains, locus YNL307C, strain MCK1, active compounds read low 0.935 | S. cerevisiae deletion strains, locus YNL322C, strain KRE1 (second series), active compounds read low 0.969 | S. cerevisiae deletion strains, locus YNL322C, strain KRE1, active compounds read low 1 | S. cerevisiae deletion strains, locus YNR049C, strain mso1, active compounds read low 0.987 | S. cerevisiae deletion strains, locus YNR052C, strain pop2, active compounds read low 1.03 | S. cerevisiae deletion strains, locus YOL006C, strain TOP1, active compounds read low 0.862 | S. cerevisiae deletion strains, locus YOL012C, strain htz1 1.04 | S. cerevisiae deletion strains, locus YOL147C, strain pex11, active compounds read low 1 | S. cerevisiae deletion strains, locus YOR001W, strain rrp6, active compounds read low 1 | S. cerevisiae deletion strains, locus YOR061W, strain CKA2, active compounds read low 1 | S. cerevisiae deletion strains, locus YOR069W, strain VPS5, active compounds read low 1 | S. cerevisiae deletion strains, locus YOR070C, strain gyp1, active compounds read low 0.997 | S. cerevisiae deletion strains, locus YOR080W, strain dia2, active compounds read low 1.01 | S. cerevisiae deletion strains, locus YOR083W, strain WHI5, active compounds read low 0.927 | S. cerevisiae deletion strains, locus YOR106W, strain vam3, active compounds read low 0.919 | S. cerevisiae deletion strains, locus YOR136W, strain idh2, active compounds read low 0.997 | S. cerevisiae deletion strains, locus YOR144C, strain elg1, active compounds read low 1.01 | S. cerevisiae deletion strains, locus YOR184W, strain ser1, active compounds read low 0.929 | S. cerevisiae deletion strains, locus YOR231W, strain MKK1, active compounds read low 0.991 | S. cerevisiae deletion strains, locus YOR265W, strain rbl2, active compounds read low 0.992 | S. cerevisiae deletion strains, locus YOR270C, strain vph1, active compounds read low 0.925 | S. cerevisiae deletion strains, locus YOR290C, strain snf2, active compounds read low 0.926 | S. cerevisiae deletion strains, locus YOR316C, strain cot1, active compounds read low 1 | S. cerevisiae deletion strains, locus YPL051W, strain arl3, active compounds read low 0.956 | S. cerevisiae deletion strains, locus YPL055C, strain LGE1, active compounds read low 0.95 | S. cerevisiae deletion strains, locus YPL078C, strain atp4, active compounds read low 0.988 | S. cerevisiae deletion strains, locus YPL106C, strain sse1, active compounds read low 0.981 | S. cerevisiae deletion strains, locus YPL240C, strain hsp82, active compounds read low 0.982 | S. cerevisiae deletion strains, locus YPL241C, strain CIN2, active compounds read low 1 | S. cerevisiae deletion strains, locus YPL256C, strain CLN2, active compounds read low 0.975 | S. cerevisiae deletion strains, locus YPR119W, strain clb2, active compounds read low 0.996 | S. cerevisiae deletion strains, locus YPR141C, strain kar3, active compounds read low 1 | S. cerevisiae deletion strains, locus YPR163C, strain tif3, active compounds read low 1 | S. cerevisiae deletion strains, locus YPR167C, strain met16, active compounds read low 0.999 | S. cerevisiae deletion strains, strain wtn01, active compounds read low 0.994 | S. cerevisiae strains, strain wild type, active compounds read low 0.995
